Screening data (PubChem)
PrPC TRFRET: inhibitors of human cell surface prion protein PrPC, primary screen, cell-based, TR-FRET; Major prion protein (Homo sapiens), P04156; TR-FRET read-out; inhibition, % at 13.8 µM; 0.43% of 370,000 active; AID 720596, 2013; in the data active = inhibition above about 24%; note: 0% = median of the test wells and 100% = reference compound wells
TcdB inh: TcdB glycohydrolase inhibitors, primary screen, biochemical, single point, plate reader; TcdB glycohydrolase enzymatic assay; AID 652162, 2013; 0.24% of 350,000 active; inhibition, % at 9.99 µM; in the data active = inhibition above about 10%
FBA Mtb inh: Mtb FBA enzyme inhibitors, primary screen, biochemical, fluorescence, strain H37Rv. Fructose-bisphosphate aldolase (Mycobacterium tuberculosis (strain ATCC 25618 / H37Rv)), …. purified M. tuberculosis FBA, fluorescence read-out. inhibition, % at 1 µM. 2.3% of 360,000 active. AID 588726, 2011; in the data active = inhibition above about 27%;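 note: 0% = vehicle and 100% = reference inhibitor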
Target sequence (P9WQA3 whole entry, looked up): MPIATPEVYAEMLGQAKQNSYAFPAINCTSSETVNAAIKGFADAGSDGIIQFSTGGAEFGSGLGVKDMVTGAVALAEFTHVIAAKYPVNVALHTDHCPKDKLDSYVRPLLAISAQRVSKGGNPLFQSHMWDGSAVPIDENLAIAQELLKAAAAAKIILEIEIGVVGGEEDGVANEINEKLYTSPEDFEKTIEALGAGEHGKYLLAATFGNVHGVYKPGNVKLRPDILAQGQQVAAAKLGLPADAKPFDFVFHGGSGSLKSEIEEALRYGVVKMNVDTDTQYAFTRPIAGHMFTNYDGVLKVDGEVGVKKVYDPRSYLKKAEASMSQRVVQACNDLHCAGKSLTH
Yp Topo-I inh: Yersinia pestis topoisomerase I inhibitors, primary screen, biochemical, cleavage product accumulation, plate reader, single point. Y. pestis Topo-I cleavage product accumulation. 0.064% of 360,000 active. AID 504884, 2011. activity, % at 10 µM; in the data active = activity above about 50%, passing the limit was not always enough
GDH-TPI inh: GDH-TPI coupling enzyme inhibitors, primary screen, artefact control for M. tuberculosis FBA inhibitor project, biochemical, absorbance, full deck; inhibition, % at 4.8 µM; 1.2% of 360,000 active; GDH-TPI coupled enzyme counterscreen, NADH absorbance; in the data active = inhibition above about 30%;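 note: 0% = DMSO wells and 100% = wells lacking the enzyme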
* = called active by the depositor; x = no result given; + = active, no number. An excerpt weighted towards active compounds, which were near 3.2% of everything screened.

SMILES	PrPC TRFRET	TcdB inh	FBA Mtb inh	Yp Topo-I inh	GDH-TPI inh
COc1ccc(C2CC(c3ccccc3)=NN2c2ccc(S(N)(=O)=O)cc2)cc1OC (stereo unspecified)	-2	0	+	12	18
Cc1ccc2nc3c(cc(C(=O)NCC4CCCO4)c(=N)n3CC3CCCO3)c(=O)n2c1 (stereo unspecified)	x	x	+	-2	2
COC(=O)c1cnn(-c2ccc(F)cc2F)c1/C=N/NC(=S)NC(C)(C)C	-6	1	-1	16	36*
COCCOC(=O)c1c(N)n(Cc2ccccc2)c2nc3ccccc3nc12	-19	x	+	11	6
CC1CCCCN1Cc1ccc(-c2nnn(CC(=O)NC3CCCCC3)n2)cc1 (stereo unspecified)	-7	x	-10	-5	62*
CSc1cc(-c2ccc(Cl)cc2)[nH]c(=O)c1C#N	-2	1	13	2	-1
O=C(C[C@@H]1CC[C@@H]2[C@H](COC[C@H](O)CN2Cc2ccc(Cl)cc2)O1)NCc1ccccc1Cl	x	0	x	x	x
COc1ccc(/C=N/n2c(-c3cc(C)[nH]n3)n[nH]c2=S)cc1OC	6	11*	2	2	0
O=C(N[C@@H](Cc1c[nH]c2ccccc12)C(=O)O)C1CCN(S(=O)(=O)c2cccs2)CC1	5	11*	0	-5	2
Nc1nc2ccccc2n1C(=O)c1cccs1	-1	2	2	-9	61*
COc1ccc2c(c1OC)CN1CCc3cc4c(cc3[C@@H]1[C@@H]2O)OCO4	x	x	-1	20	0
CCOC(=O)Cc1csc(NC(=O)c2ccc(Br)o2)n1	1	x	-12	-6	11
C[C@@H]1CN([C@@H](C)CO)C(=O)c2cccc(NC(=O)c3ccc(-c4nccs4)cc3)c2O[C@H]1CN(C)S(=O)(=O)c1ccccc1	x	1	x	x	x
CN1CCN(C(=O)C[C@@H]2CC[C@@H]3[C@@H](COc4ccc(NC(=O)C5CC5)cc4C(=O)N3C)O2)CC1	x	-1	x	x	x
COc1cccc(-c2nn(C)c3sc(C(=O)NCc4ccc(C)cc4)cc23)c1	7	x	18	14	5
CNC[C@@H]1OCCCC[C@@H](C)Oc2ccc(NS(=O)(=O)c3ccccc3)cc2C(=O)N([C@@H](C)CO)C[C@H]1C	x	1	x	x	x
CCOC(=O)c1ccc(Oc2c(C)oc3c(CN4CCN(C)CC4)c(O)ccc3c2=O)cc1	3	x	157*	-2	22
COc1ccc(NC(=O)N2CCCCN3[C@H](CO)[C@@H](c4ccc(C#CCC(C)C)cc4)[C@@H]3C2)cc1	x	-15	x	x	x
CC(C)(C)CC(=O)Nc1ccc(-c2cn3cccnc3n2)cc1	-5	-1	+	-11	15
C/C=C(/C)C(=O)OC1c2c(ccc3ccc(=O)oc23)OC(C)(C)C1OC(=O)/C(C)=C\C (stereo unspecified)	12	0	12	17	16
COc1ccc(C2NC(=O)NC3=C2CCc2ccccc23)cc1 (stereo unspecified)	x	x	34*	2	11
Cc1ccc(OCC(=O)N/N=C\c2ccc(-c3cccc(C(=O)O)c3)o2)c(C)c1	-5	x	9	4	24
Cc1cc2c(=O)n(NC(N)=O)c(C)nc2s1	-6	x	150*	4	-2
CCCNC(=O)N1C[C@H](C)[C@H](OC)CN(C)C(=O)c2cc(NS(C)(=O)=O)ccc2OC[C@H]1C	x	-4	x	x	x
Cc1cc(=O)[nH]c(N/N=C/c2ccc(Br)s2)n1	-4	1	-4	-2	42*
SMILES	PrPC TRFRET	TcdB inh	FBA Mtb inh	Yp Topo-I inh	GDH-TPI inh
Cn1c(SCc2nnc(-c3ccccc3)o2)nc2ccccc21	-15	13*	-2	7	-3
O=C(C[C@H]1CC[C@H]2[C@@H](COC[C@H](O)CN2Cc2cc(F)ccc2F)O1)N1CCc2ccccc2C1	x	-1	x	x	x
C[C@H]1CN([C@@H](C)CO)C(=O)c2cccc(NS(=O)(=O)c3cn(C)cn3)c2O[C@@H]1CN(C)Cc1ccc(Oc2ccccc2)cc1	x	1	x	x	x
Cc1ccc(Nc2cc(C)nc3c(C)cccc23)cc1	-3	1	1	10	32*
Brc1cc2c(cc1/C=N/Nc1nc(N3CCCC3)nc(N3CCOCC3)n1)OCO2	-6	x	-4	-5	32*
CC(=O)c1cnc(N(C)C)s1	-7	x	3	-1	38*
CCNC(=S)N/N=C/c1ccc(C#N)cc1	-5	1	-5	8	39*
CC1(C)OC(C)(C)/C(=C\c2ccc(OCC(N)=O)cc2)C1=O	5	2	-6	4	35*
CCOC(=O)N1CCN(C(=O)CCSc2ccccc2)CC1	-3	x	123*	2	-2
COc1ccccc1C(=O)Oc1ccc2c(c1)O/C(=C\c1ccncc1)C2=O	-7	1	-12	26	17
N#Cc1nc(-c2ccco2)oc1N1CCC(C(N)=O)CC1	6	1	124*	1	10
Cc1cc(=O)oc2cc(OC(C)C(=O)NCC3CCC(C(=O)O)CC3)ccc12 (stereo unspecified)	2	-2	28*	4	18
C[C@@H]1CC[C@H](O)/C=C/C(=O)O[C@H](C)CC[C@H](O)/C=C/C(=O)O1	-1	-4	2	9	0
CC1CCC2(CC1)NC(=O)N(CC(=O)Nc1cccc(S(=O)(=O)N(C)c3ccccc3)c1)C2=O (stereo unspecified)	10	1	1	1	4
Cc1cccn2c(=O)c3cc(C(=O)NC4CCCC4)c(=N)n(C4CCCC4)c3nc12	-9	x	+	2	2
O=C1c2ccccc2NC(c2ccc(O)cc2)N1Cc1ccco1 (stereo unspecified)	-1	x	24	4	17
Cc1ccc(S(=O)(=O)N(C)C[C@@H]2Oc3ccc(NS(=O)(=O)c4ccc(Cl)cc4)cc3CC(=O)N([C@H](C)CO)C[C@@H]2C)cc1	x	0	x	x	x
CCc1cc(=O)oc2c(CNCc3c(F)cccc3Cl)c(O)ccc12	-1	2	+	2	11
C[C@H](CO)N1C[C@H](C)[C@H](CN(C)C(=O)NC2CCCCC2)Oc2ccc(NC(=O)C3CC3)cc2CC1=O	x	1	x	x	x
CO[C@@H]1CC[C@H]2CCN(C)C(=O)[C@@H](C)N(C)C(=O)c3cc(C#N)ccc3OC[C@@H]1O2	x	1	x	x	x
CCN(CC)c1ccc(/C=N/N2CCOCC2)cc1	4	x	0	-5	43*
O=C(C[C@H]1CC[C@@H]2[C@H](COC[C@@H](O)CN2C(=O)Nc2ccccc2)O1)NCc1ccccc1F	x	1	x	x	x
O=c1[nH]c(=O)n(Cc2ccccc2)c2nc(-c3ccc(Oc4ccc(F)cc4)c([N+](=O)[O-])c3)n(CCO)c12	3	0	-1	-1	7
CCOCCCNC(=S)NCCNc1nc2ccc(C)cc2cc1C#N	2	0	12	6	-3
COc1ccc(NC(=O)CSc2nc(C(C)C)nc3c2c(=O)n(C)c(=O)n3C)c(OC)c1	0	2	2	3	1
